“And” between values parts separate entries of the source, which are not always exact repeats. Identical values can stand only once. Compounds without any hit were thinned out: in the full panel of roughly 79,000, 15% have a hit. More than one record can exist for a structure, and the calls need not agree. The source made the active and inactive calls. No stated cut-off is given here; in the data, active means growth inhibition above about 70%; inactive means the rest.
Columns and labels:
[1] = NCI Yeast Anticancer Drug Screen. Data for the rad14 strain (AID 159);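 further: 0% = growth of vehicle-treated control cultures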; settings: S. cerevisiae rad14 strain growth inhibition, stronger effect = higher value
Summary of the method: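 Here, inhibition of yeast growth was measured after compound exposure, using a strain with a genetic defect in DNA damage repair and vehicle-treated cultures as the reference.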

[2] = NCI Yeast Anticancer Drug Screen. Data for the sgs1 mgt1 strain (AID 161);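 further: 0% = growth of cultures given vehicle only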; settings: S. cerevisiae sgs1 mgt1 strain, stronger effect = higher value
Summary of the method: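 Growth of a repair-deficient yeast mutant was monitored after compound treatment and expressed as inhibition relative to vehicle-treated cultures.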

[3] = NCI Yeast Anticancer Drug Screen. Data for the cln2 rad14 strain (AID 165);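 further: 0% = growth equal to vehicle treated cultures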; settings: S. cerevisiae cln2 rad14 strain, stronger effect = higher value
Summary of the method: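 Growth inhibition, relative to vehicle-treated controls, is the read-out. The test organism is a yeast strain with defined genetic alterations, cln2 rad14.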

[4] = NCI Yeast Anticancer Drug Screen. Data for the bub3 strain (AID 167); settings: S. cerevisiae bub3 mutant strain, stronger effect = higher value
Summary of the method: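 Whole-cell yeast assay. The mutant strain was incubated with compounds, and growth inhibition was determined by comparison with vehicle-treated cells.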

[5] = NCI Yeast Anticancer Drug Screen. Data for the wt2 strain (AID 169);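 further: 0% = growth of vehicle-treated yeast cultures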; settings: S. cerevisiae wt2 strain growth inhibition, stronger effect = higher value
Summary of the method: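 Compound exposure of yeast; growth compared with vehicle controls; inhibition reported.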

[6] = NCI Yeast Anticancer Drug Screen. Data for the mlh1 strain (AID 171);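 further: 0% = growth of vehicle-treated control cultures of the same strain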; settings: S. cerevisiae mlh1 strain growth inhibition, stronger effect = higher value
Summary of the method: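 Compounds are applied to a genetically altered yeast strain, and its growth is compared with that of vehicle-treated cultures to give percent inhibition.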

[7] = NCI Yeast Anticancer Drug Screen. Data for the sgs1 strain (AID 173);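 further: 0% = growth of vehicle-only control cultures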; settings: S. cerevisiae sgs1 mutant, stronger effect = higher value
Summary of the method: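 Compounds applied to genetically altered yeast; growth compared with vehicle-treated cultures to give % inhibition.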

[8] = NCI Yeast Anticancer Drug Screen. Data for the rad18 strain (AID 177); settings: S. cerevisiae rad18 mutant growth inhibition, stronger effect = higher value
Summary of the method: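 Compounds are applied to a repair-deficient yeast strain, and growth is compared with that of vehicle-treated cultures to give percent inhibition.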

[9] = NCI Yeast Anticancer Drug Screen. Data for the wt1 strain (AID 149);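 further: 0% = growth of vehicle-treated wt1 cultures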; settings: S. cerevisiae wt1 strain (SPY 50644) growth inhibition, stronger effect = higher value
Summary of the method: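 Measured: growth of wt1 yeast under compound versus vehicle treatment, reported as inhibition.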

[10] = NCI Yeast Anticancer Drug Screen. Data for the rad50EPP+ strain (AID 151);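 further: 0% = growth of vehicle-treated control cultures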; settings: S. cerevisiae rad50 mutant strain, stronger effect = higher value
Summary of the method: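 rad50EPP+ yeast treated with test compounds. Readout: growth vs vehicle control.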

[11] = NCI Yeast Anticancer Drug Screen. Data for the mgt1 strain (AID 153); settings: S. cerevisiae mgt1 mutant growth inhibition, stronger effect = higher value
Summary of the method: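 Growth inhibition relative to vehicle controls was scored for the mgt1 yeast strain after compound exposure.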

[12] = NCI Yeast Anticancer Drug Screen. Data for the rad50 strain (AID 155);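 further: 0% = growth of vehicle-only cultures of the same strain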; settings: S. cerevisiae rad50 strain growth inhibition, stronger effect = higher value
Summary of the method: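 Growth of the mutant yeast was measured after compound exposure and referenced to vehicle-treated cultures.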

[13] = NCI Yeast Anticancer Drug Screen. Data for the mec2-1 strain (AID 157); settings: S. cerevisiae mec2-1 strain, stronger effect = higher value
Summary of the method: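 Growth inhibition is read against vehicle-treated controls after compound exposure of the mec2-1 yeast strain, which is defective in DNA damage repair or cell cycle control.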

[14] = NCI Yeast Anticancer Drug Screen. Data for the CLN2oe strain (AID 163);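 further: 0% = growth of vehicle-only control cultures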; settings: S. cerevisiae CLN2oe strain, stronger effect = higher value
Summary of the method: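 Compound-treated yeast; growth vs vehicle ctrl = % inhibition. Genetically altered strain (cell-cycle control).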

[15] = NCI Yeast Anticancer Drug Screen. Data for the mlh1 rad18 strain (AID 175); settings: S. cerevisiae mlh1 rad18 strain growth inhibition, stronger effect = higher value
Summary of the method: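 Cells of a genetically altered yeast strain, deficient in DNA damage repair, were treated with compound. Their growth was then compared with that of vehicle-treated cultures to give inhibition.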

[16] = at 5.0 µM (retest, dose inferred, filed as 0.5)
[17] = at 50.0 µM (retest, dose inferred, filed as 5.0)

Measured: growth inhibition

CC[C@]1(O)CC(OC2CC(N(C)C)C(O)C(C)O2)c2c(cc3c(c2O)C(=O)c2c(O)cccc2C3=O)[C@@H]1C(=O)OC (stereo partly specified)
inactive: [2]; [16] 36% | [3]; [16] 15% | [4]; at 1.2 µM 33% | [4]; at 3.7 µM 32% | [4]; [16] 21% | [4]; at 11.0 µM 36% | [5]; at 1.2 µM -6% | [5]; at 3.7 µM -6% | [5]; at 11.0 µM 41% | [6]; at 1.2 µM -4% | [6]; at 3.7 µM 6% | [6]; at 11.0 µM 9% | [7]; at 1.2 µM -8% | [7]; at 3.7 µM -2% | [7]; at 11.0 µM 14% | [8]; at 1.2 µM 6% | [8]; at 3.7 µM -9% | [8]; at 11.0 µM 2%
active: [1]; at 100.0 µM 96% | [2]; [17] 96% | [2]; at 50.0 µM 93% | [3]; [17] 92% | [3]; at 50.0 µM 90.4% | [4]; at 33.0 µM 93% | [4]; [17] 97% | [4]; at 50.0 µM 92% | [4]; at 100.0 µM 98% | [5]; at 33.0 µM 95% | [5]; at 100.0 µM 97% | [6]; at 33.0 µM 90% | [6]; at 100.0 µM 96% | [7]; at 33.0 µM 92% | [7]; at 100.0 µM 96% | [8]; at 33.0 µM 95% | [8]; at 100.0 µM 97%

BrCC[N+]12CC[N+](CCBr)(CC1)C2
active: [9]; at 33.0 µM 82% | [9]; at 100.0 µM 94% | [10]; at 33.0 µM 81% | [10]; at 100.0 µM 92% | [11]; at 33.0 µM 88% | [11]; at 100.0 µM 96% | [12]; at 33.0 µM 87% | [12]; [17] 94% and 89% | [12]; at 50.0 µM 86.7% and 86.5% | [12]; at 100.0 µM 93% | [13]; at 33.0 µM 87% | [13]; [17] 98% and 94% | [13]; at 50.0 µM 92.2% and 89.9% | [13]; at 100.0 µM 95% | [1]; at 33.0 µM 93% | [1]; at 100.0 µM 94% | [2]; [17] 90% and 93% | [2]; at 50.0 µM 89.2% | [14]; at 33.0 µM 78% | [14]; at 100.0 µM 89% | [3]; at 50.0 µM 84.9% and 85.5% | [4]; at 33.0 µM 89% | [4]; [17] 92% and 95% | [4]; at 50.0 µM 86.7% and 87% | [4]; at 100.0 µM 95% | [5]; at 33.0 µM 86% | [5]; at 100.0 µM 95% | [6]; at 33.0 µM 88% | [6]; at 100.0 µM 96% | [7]; at 33.0 µM 77% | [7]; at 100.0 µM 89% | [15]; [17] 95% and 90% | [15]; at 50.0 µM 90.6% and 86.9% | [8]; at 33.0 µM 89% | [8]; at 100.0 µM 95%
inactive: [9]; at 1.2 µM 1% | [9]; at 3.7 µM 6% | [9]; at 11.0 µM 14% | [10]; at 1.2 µM 9% | [10]; at 3.7 µM 14% | [10]; at 11.0 µM 12% | [11]; at 1.2 µM 12% | [11]; at 3.7 µM -2% | [11]; at 11.0 µM 42% | [12]; at 1.2 µM 14% | [12]; at 3.7 µM 20% | [12]; [16] 40% and 27% | [12]; at 11.0 µM 55% | [13]; at 1.2 µM -4% | [13]; at 3.7 µM 5% | [13]; [16] 43% and 1% | [13]; at 11.0 µM 29% | [1]; at 1.2 µM -13% | [1]; at 3.7 µM -16% | [1]; at 11.0 µM 56% | [2]; [16] 46% and -15% | [14]; at 1.2 µM 1% | [14]; at 3.7 µM -9% | [14]; at 11.0 µM 2% | [3]; [16] 35% and 23% | [4]; at 1.2 µM -5% | [4]; at 3.7 µM -1% | [4]; [16] 34% and -12% | [4]; at 11.0 µM 36% | [5]; at 1.2 µM -33% | [5]; at 3.7 µM -18% | [5]; at 11.0 µM 4% | [6]; at 1.2 µM 12% | [6]; at 3.7 µM -2% | [6]; at 11.0 µM 42% | [7]; at 1.2 µM -17% | [7]; at 3.7 µM 15% | [7]; at 11.0 µM 5% | [15]; [16] 64% and 42% | [8]; at 1.2 µM 10% | [8]; at 3.7 µM 25% | [8]; at 11.0 µM 53%
92% (active) and 65% (inactive): [3]; [17]

C[N+](C)(C)CC1CCCC(C[N+](C)(C)C)C1=O (stereo unspecified)
active: [9]; at 100.0 µM 98% | [10]; at 100.0 µM 99% | [11]; at 100.0 µM 99% | [12]; at 50.0 µM 91.8% | [12]; at 100.0 µM 99% | [13]; at 50.0 µM 99.8% | [13]; at 100.0 µM 98% | [1]; at 100.0 µM 99% | [4]; at 50.0 µM 89.2% | [4]; at 100.0 µM 99% | [5]; at 100.0 µM 94% | [6]; at 100.0 µM 99% | [15]; at 50.0 µM 97.2% | [8]; at 33.0 µM 93% | [8]; at 100.0 µM 98%
inactive: [9]; at 1.2 µM -1% | [9]; at 3.7 µM 3% | [9]; at 11.0 µM -1% | [9]; at 33.0 µM 13% | [10]; at 1.2 µM -3% | [10]; at 3.7 µM 3% | [10]; at 11.0 µM 13% | [10]; at 33.0 µM 64% | [11]; at 1.2 µM 0% | [11]; at 3.7 µM 2% | [11]; at 11.0 µM 5% | [11]; at 33.0 µM 27% | [12]; at 1.2 µM 2% | [12]; at 3.7 µM -18% | [12]; [16] 1% | [12]; at 11.0 µM 37% | [12]; at 33.0 µM 63% | [12]; [17] 35% | [13]; at 1.2 µM 1% | [13]; at 3.7 µM 5% | [13]; [16] 6% | [13]; at 11.0 µM 10% | [13]; at 33.0 µM 25% | [13]; [17] -19% | [1]; at 1.2 µM -1% | [1]; at 3.7 µM 0% | [1]; at 11.0 µM 8% | [1]; at 33.0 µM 38% | [2]; [16] 3% | [2]; [17] 50% | [2]; at 50.0 µM 68.3% | [3]; [16] 6% | [3]; [17] 21% | [3]; at 50.0 µM 25.5% | [4]; at 1.2 µM -1% | [4]; at 3.7 µM 4% | [4]; [16] -45% | [4]; at 11.0 µM 4% | [4]; at 33.0 µM 44% | [4]; [17] 41% | [5]; at 1.2 µM -3% | [5]; at 3.7 µM 7% | [5]; at 11.0 µM 2% | [5]; at 33.0 µM 5% | [6]; at 1.2 µM 0% | [6]; at 3.7 µM 3% | [6]; at 11.0 µM 7% | [6]; at 33.0 µM 26% | [15]; [16] 8% | [15]; [17] 62% | [8]; at 1.2 µM 1% | [8]; at 3.7 µM 13% | [8]; at 11.0 µM 44%

Reference: PubChem BioAssay (NCI)
